# Test results from paper PMC13494018.
# B1: design_486_d4f32670-1303-4d79-8413-1b14cb3eff50_1679_dldesign_0_cycle1_af2pred (protein)
# chain: AAAAKAKVQAAAAKALAEAKKTAAEAKTLTPEEATALLQATAADAIRQAAEYGKLDPEVAGSALVEVVKLLAEARRAVAA
# B2: design_486_d4f32670-1303-4d79-8413-1b14cb3eff50_1391_dldesign_0_cycle1_af2pred (protein)
# chain: DARLKKAAELLKKHTEAVLKGPVHPEAKLATAEVAIESAQGIYKAGADDAEVKAAAKEALAAAKELKERAEKELAAAEAAAAAA
# B3: design_486_d4f32670-1303-4d79-8413-1b14cb3eff50_1517_dldesign_0_cycle1_af2pred (protein)
# chain: AEAEKIIKEAKALAKEAKALAAQGAALDPAIAVIAAAAAAAAASAEKMVKENGEAKAEDAKKLLEVAKTLLEQAKAALEAALAAAA
# B4: design_486_d4f32670-1303-4d79-8413-1b14cb3eff50_1562_dldesign_0_cycle1_af2pred (protein)
# chain: MEEREKVAESMKKMLDAIGEIAAAETGEEGKKMAEEAKKEVEEAAKKGLSPEEIAAVANKKAAEILKVTMAAARAK
# B5: design_486_d4f32670-1303-4d79-8413-1b14cb3eff50_1561_dldesign_0_cycle1_af2pred (protein)
# chain: SEVEEKAKELAEKALALVKTGTGEAEAKKLLAAAPPEVVIQAIKVAAEKAKAEGPEMAAYANKLAAAANQALLEKN
# B6: design_486_d4f32670-1303-4d79-8413-1b14cb3eff50_1586_dldesign_0_cycle1_af2pred (protein)
# chain: AEERAAAIARATLAGSLALMRTMSPEDAIRLMEVLADILLSNPLTREYGERVAELARRAREEGPAAAEEAIREGAEIGEELRAA
# B7: design_486_d4f32670-1303-4d79-8413-1b14cb3eff50_1573_dldesign_0_cycle1_af2pred (protein)
# chain: SLEEAKKKAKEVTEKGKEDLATLKEIAVQAAKQGQLAGAQAALNSAKVVAKATAEEVAKLVGPEAGEKALKEGEALVKEAKKEVEKAA
# B8: design_486_d4f32670-1303-4d79-8413-1b14cb3eff50_1495_dldesign_0_cycle1_af2pred (protein)
# chain: AAALAAAEAKAKAYIEKVKALDPELGKKTAEAVKKGVKSTPETAAALGNEVTAAAPEEAKPYVAAAIAQAILANALS
# B9: design_486_d4f32670-1303-4d79-8413-1b14cb3eff50_1479_dldesign_0_cycle1_af2pred (protein)
# chain: AEATQLLSEAIDLAKEIEENKKKATPEVAKIYDEALEEANKAMNLAAKASVADAATAAKLIAEAKKELEKAKELYEKAKKLEKE
# B10: design_486_d4f32670-1303-4d79-8413-1b14cb3eff50_1359_dldesign_0_cycle1_af2pred (protein)
# chain: AAAAADRAFAITKATAEASMKLMETMTAESALKLGETVAAILRAMAKAYPAHAAELNALADKVEATAKAVAEAKK
# B11: design_486_d4f32670-1303-4d79-8413-1b14cb3eff50_1613_dldesign_0_cycle1_af2pred (protein)
# chain: AAAYKKAVAALDAVVAEAAAISEGAGLIATNIKTQGLTQGAAAKDPAEAAKIVEAALKLATDSVTKYVESSAALR
# B12: design_486_d4f32670-1303-4d79-8413-1b14cb3eff50_1569_dldesign_0_cycle1_af2pred (protein)
# chain: NAQAKAFLDQGKAKMEAGKALIKEGKYEEAAAEFTRAYSYFLAAAGLARAAGDKALAAEAEKAAKEAEALAKEAKA
# B13: design_486_d4f32670-1303-4d79-8413-1b14cb3eff50_1357_dldesign_0_cycle1_af2pred (protein)
# chain: GMSEELAKELAEKVTKALAAASKAAAAALANPAVAAQANALLAQAVDYALKFQEAAKKDVEEAKKEAEKAIAAANELKALAAAA
# B14: design_486_d4f32670-1303-4d79-8413-1b14cb3eff50_1336_dldesign_0_cycle1_af2pred (protein)
# chain: DAAAQAKAVAEKGVELIKKADPETGKKVGELVEKGAASANAASLLLEAAQLAAEAAKKKGWTPEMRQGVHLLLLASSLAHQAAVAAA
# B15: design_486_d4f32670-1303-4d79-8413-1b14cb3eff50_1519_dldesign_0_cycle1_af2pred (protein)
# chain: DEVAKLVDETAAAARAAVAAAARTAAAGTPEQSAALSSLMVATLQAVGDAYRALTDPAEAKAAAEKARALAEELAARTAEIQA
# B16: design_486_d4f32670-1303-4d79-8413-1b14cb3eff50_1473_dldesign_0_cycle1_af2pred (protein)
# chain: GSMAAAAAAEAARRAALLAEAQAKMNEASKAAIEATKTDPAKAKYYNEALALYQEAAALANDGSKYEEAKEKLKEGDKLMEKV
# B17: design_486_d4f32670-1303-4d79-8413-1b14cb3eff50_1678_dldesign_0_cycle1_af2pred (protein)
# chain: AAMEEKEQRIINAAKANLELAKIALEGAPHNPELALKVLEALARRAKELAEEAKKLGLEEAEKAAKEAAEEIKKYAKEAQALL
# B18: design_486_d4f32670-1303-4d79-8413-1b14cb3eff50_1615_dldesign_0_cycle1_af2pred (protein)
# chain: DGYIQLAIAYANAAANRASPEVAPKLREVAELAKKGATDPEALKKAIELAKKLAKEVPEVADLLEKAVEYLKEALKAVE
# B19: design_486_d4f32670-1303-4d79-8413-1b14cb3eff50_1537_dldesign_0_cycle1_af2pred (protein)
# chain: AAAAAAARALALAEEAAAALPPDAGARVREMVRRAVALLEAGDAGAAIQTLLDAIRYGTAAARAIDPARAATVANALTRAIVAISAAA
# Target: CD276, Q5ZPR3
# Sequence (Q5ZPR3 whole entry): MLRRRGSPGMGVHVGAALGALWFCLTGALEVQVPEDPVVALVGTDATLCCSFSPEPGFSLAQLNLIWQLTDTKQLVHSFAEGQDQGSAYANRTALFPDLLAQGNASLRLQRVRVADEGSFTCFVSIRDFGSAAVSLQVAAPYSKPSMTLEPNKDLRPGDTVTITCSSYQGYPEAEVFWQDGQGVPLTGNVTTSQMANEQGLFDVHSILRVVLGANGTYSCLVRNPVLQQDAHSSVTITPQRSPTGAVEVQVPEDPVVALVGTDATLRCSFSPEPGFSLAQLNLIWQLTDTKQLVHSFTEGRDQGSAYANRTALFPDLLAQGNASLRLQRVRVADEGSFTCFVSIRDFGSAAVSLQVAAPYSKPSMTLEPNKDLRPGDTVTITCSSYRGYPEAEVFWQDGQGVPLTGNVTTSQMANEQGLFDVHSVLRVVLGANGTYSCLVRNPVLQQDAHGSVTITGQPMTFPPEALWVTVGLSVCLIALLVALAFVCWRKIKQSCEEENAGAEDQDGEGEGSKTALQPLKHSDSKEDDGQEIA
row,Binder,binding in a display sort
1,B1,not found (inactive)
2,B2,not found (inactive)
3,B3,not found (inactive)
4,B4,not found (inactive)
5,B5,not found (inactive)
6,B6,not found (inactive)
7,B7,not found (inactive)
8,B8,not found (inactive)
9,B9,not found (inactive)
10,B10,not found (inactive)
11,B11,not found (inactive)
12,B12,not found (inactive)
13,B13,not found (inactive)
14,B14,not found (inactive)
15,B15,binds (active)
16,B16,not found (inactive)
17,B17,not found (inactive)
18,B18,not found (inactive)
19,B19,not found (inactive)
